High-throughput results: PubChem, several laboratories
TLR9-MyD88 inh: inhibitors of TLR9-MyD88 association in cells, primary screen, cell-based, CHO, BLA complementation, fluorescence. CCF4 FRET ratio. Toll-like receptor 9 (Homo sapiens) + Myeloid differentiation primary response protein …. hit rate 0.21% among 340,000. inhibition, % at 4.98 µM;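 active = inhibition above the mean over all tested compounds plus 3 SD, cut at about 21% in these data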
TLR4-MyD88 BLA: inhibitors of TLR4-MyD88 association in cells, primary screen, cell-based, HeLa CL3-4, BLA complementation, FRET ratio; AID 861, 2007; hit rate 0.18% among 200,000; inhibition, % at 8.4 µM; HeLa CL3-4 TLR4/MyD88 BLA complementation; in the data active = inhibition above about 25%
Granule exo inh: LAMP-1 surface exposure blockers, TALL-104 cells – cell-based, flow cytometry, MLPCN library, primary screen; TALL-104 LAMP-1 surface exposure; cells stimulated with thapsigargin and PMA; hit rate 0.66% among 360,000; inhibition, % at 10 µM;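 active = inhibition above about 55%, limit read from the data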
NOD2-RIPK2 inh: NOD2-RIPK2 binding disruptors in cells, primary screen, fluorescence, CHO cells, BLA complementation. Receptor-interacting serine/threonine-protein kinase 2 (Homo sapiens), O43353. CCF4 ratio. inhibition, % at 4.98 µM. hit rate 0.38% among 360,000. AID 624267, 2012; in the data active = inhibition above about 21%
PRMT1 inh: PRMT1 methyltransferase inhibitors, primary screen, biochemical, fluorescence polarization | recombinant PRMT1, activity-based probe fluorescence polarization | inhibition, % at 2.79 µM | hit rate 1.3% among 370,000;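 active = inhibition above about 21% made by adding two undisclosed values, limit read from the data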
Target sequence (Q99873 whole entry, looked up): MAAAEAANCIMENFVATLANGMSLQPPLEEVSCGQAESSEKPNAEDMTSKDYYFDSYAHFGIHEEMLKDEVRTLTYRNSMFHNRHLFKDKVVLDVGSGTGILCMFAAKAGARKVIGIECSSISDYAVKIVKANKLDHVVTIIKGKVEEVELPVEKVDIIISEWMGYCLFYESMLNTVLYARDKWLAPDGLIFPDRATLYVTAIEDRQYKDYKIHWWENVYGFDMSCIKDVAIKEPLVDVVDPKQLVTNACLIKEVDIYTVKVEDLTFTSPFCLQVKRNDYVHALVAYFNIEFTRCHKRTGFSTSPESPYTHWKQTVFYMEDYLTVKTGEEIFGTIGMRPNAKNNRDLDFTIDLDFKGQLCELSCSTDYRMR
ABHD5 PLIN5 PPI: ABHD5-PLIN5 interaction inhibitors, primary screen, cell lysate, split luciferase complementation, luminescence; inhibition, % at 4 µM; Split G. princeps luciferase complementation, 4 h; AID 602281, 2012; hit rate 0.78% among 360,000; Perilipin-5 (Homo sapiens) + 1-acylglycerol-3-phosphate O-acyltransferase ABHD5 (Homo …;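 active = inhibition above the mean inhibition across every tested compound plus 3 SD, cut at about 22% in these data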
PRMT1 confirm: PRMT1 methyltransferase inhibitors, confirmation, biochemical, fluorescence polarization, triplicate; AID 687036, 2013; shares compounds with PRMT1 inh; recombinant His-PRMT1, activity-based probe fluorescence polarization; inhibition, % at 2.79 µM; hit rate 42% among 3,300;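 active = mean inhibition across replicates above the hit cutoff derived for the earlier primary screen, cut at about 22% in these data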
Of the large screens only hits and unclear results are named; the others gave an inactive call (follow-up assays come after a bar, where shown). In the library only some 2.6% were active in any assay of this set; here they are far more common.

C[n+]1cc2c3c(ccc2c2ccc4cc5c(cc4c21)OCO5)OCO3	PRMT1 inh 61 (no result: TLR9-MyD88 inh, TLR4-MyD88 BLA, Granule exo inh, NOD2-RIPK2 inh, ABHD5 PLIN5 PPI) | PRMT1 confirm 85
O=C(O)C1CSC(c2ccco2)N1 (stereo not given)	PRMT1 inh 27 | PRMT1 confirm 32
CCCCCCCCN1C(=O)[C@@H](CC(=O)NCCCCc2ccccc2)C[C@@]2(C(=O)OC)C1=C[C@H](C1CCCC1)O[C@@H]2C	none (no result: TLR9-MyD88 inh, TLR4-MyD88 BLA, Granule exo inh, NOD2-RIPK2 inh, ABHD5 PLIN5 PPI)
CCN(C(=O)COc1cccc2cccnc12)C1CCS(=O)(=O)C1 (stereo not given)	PRMT1 inh 33 | PRMT1 confirm inactive
COC(=O)c1ccc2c(=O)n(CCN3CCOCC3)c(SCC(=O)Nc3ccccc3Cl)nc2c1	PRMT1 inh 27 (no result: TLR4-MyD88 BLA) | PRMT1 confirm 48
CCC(C)CNC(=O)CSc1nnc(-c2cccnc2)n1C1CCCCC1 (stereo not given)	none (no result: TLR9-MyD88 inh, TLR4-MyD88 BLA, Granule exo inh, NOD2-RIPK2 inh, ABHD5 PLIN5 PPI)
COc1ccc(C2CC(=O)C(c3cc(OC)c(OC)c(OC)c3)=CN2Cc2ccccc2)cc1 (stereo not given)	none (no result: TLR9-MyD88 inh, TLR4-MyD88 BLA, Granule exo inh, NOD2-RIPK2 inh, ABHD5 PLIN5 PPI)
O=C(CCNc1ccccc1)c1cccc([N+](=O)[O-])c1	PRMT1 inh 36.5 | PRMT1 confirm 30.4
CC(C)n1c(=S)[nH]c2c1c(=O)[nH]c(=O)n2C	PRMT1 inh 45 | PRMT1 confirm 47
COc1ccc2nc(N3C(=O)C(O)=C(C(=O)c4ccco4)C3c3ccc(C)o3)sc2c1 (stereo not given)	PRMT1 inh 34 (no result: TLR4-MyD88 BLA) | PRMT1 confirm inactive
CCn1ncc(CN2CCCC(CNC(=O)c3ccc(F)cc3)C2)c1C (stereo not given)	none
CCOC(=O)[C@]12CCCC=C1N(CCCOC)C(=O)[C@@H]2CC(=O)NCC1CCCCC1	none (no result: TLR9-MyD88 inh, TLR4-MyD88 BLA, Granule exo inh, NOD2-RIPK2 inh, ABHD5 PLIN5 PPI)
CCc1ccc(N2C(=O)CC(N3CCC(C(=O)OC)CC3)C2=O)cc1 (stereo not given)	PRMT1 inh 44.0 | PRMT1 confirm inactive
Cc1ccc(-c2nn(-c3ccccc3)cc2CO)cc1	none (no result: TLR4-MyD88 BLA)
COc1cc(/C=N/n2cc(-c3ccccc3)[nH]c2=S)cc(OC)c1O	PRMT1 inh 47 (no result: TLR4-MyD88 BLA) | PRMT1 confirm 27
COc1ccc(NC(=O)NNC(=O)CCn2nc(C)c([N+](=O)[O-])c2C)cc1OC	none (no result: TLR9-MyD88 inh, TLR4-MyD88 BLA, Granule exo inh, NOD2-RIPK2 inh, ABHD5 PLIN5 PPI)
COc1cc(CN2C[C@@H](CO)O[C@@H](n3cnc4c(NCc5ccncc5)ncnc43)C2)cc(OC)c1OC	none (no result: TLR9-MyD88 inh, TLR4-MyD88 BLA)
CCn1cc(C(=O)N2CCn3c(nc4ccccc43)C2)c(=O)c2ccc(C)nc21	PRMT1 inh 31 | PRMT1 confirm inactive
O=C(O)C1C2C=CC(O2)C1C(=O)NCc1ccccc1Br (stereo not given)	PRMT1 inh 30 | PRMT1 confirm inactive
Cc1ccc(C2C3=C(CC(C)(C)CC3=O)Nc3[nH]c(=S)[nH]c(=O)c32)cc1 (stereo not given)	PRMT1 inh 52 (no result: TLR4-MyD88 BLA) | PRMT1 confirm inactive
CC[n+]1c(C)sc2c3ccsc3ccc21	PRMT1 inh 38 | PRMT1 confirm 64
COc1ccc(OC)c(-n2c(=S)[nH]c3c(sc(=S)n3-c3ccccc3)c2=O)c1	PRMT1 inh 65 | PRMT1 confirm inactive
Cc1cccc(Nc2nc3ccccc3s2)c1C	none
CC(C)n1c(-c2ccccc2)nc(=S)c2c1CCCC2	PRMT1 inh 36 (no result: TLR9-MyD88 inh, Granule exo inh, NOD2-RIPK2 inh, ABHD5 PLIN5 PPI) | PRMT1 confirm inactive
CN(C)c1ccc(C(=O)/C=C/c2ccccc2)cc1	none
COC(=O)[C@]12C[C@H](CC(=O)NCCCN3CCCC3=O)C(=O)N(CCC3=CCCCC3)C1=C[C@H](C(C)(C)C)O[C@@H]2C	none (no result: TLR9-MyD88 inh, TLR4-MyD88 BLA, Granule exo inh, NOD2-RIPK2 inh, ABHD5 PLIN5 PPI)
C[C@@H]1CN([C@H](C)CO)C(=O)c2cc(NS(=O)(=O)c3ccccc3)ccc2O[C@@H](C)CCCCO[C@@H]1CN(C)Cc1ccccc1	none (no result: TLR9-MyD88 inh, TLR4-MyD88 BLA, Granule exo inh, NOD2-RIPK2 inh, ABHD5 PLIN5 PPI)
COc1ccc(OC)c(Nc2nc(N)nc(CCl)n2)c1	none (no result: TLR4-MyD88 BLA)
CC(C)C[C@@H]1CN(CCCC[C@H]2CNC(=O)C(=O)N2CCC2CCCCC2)C(=O)C(=O)N1CC1CCCCC1	none (no result: TLR9-MyD88 inh, TLR4-MyD88 BLA)
CCOc1ccc(/C=C/C(=O)Nc2ccc(OC)cc2[N+](=O)[O-])cc1	none
O=C(O)CCN1C(=O)C(=C2CCCCCC2)SC1=S	none
Cc1ccc(N2CSC3=C(C#N)C(c4cccs4)CC(=O)N3C2)cc1 (stereo not given)	PRMT1 inh 52 | PRMT1 confirm 34
CC(=O)C1=C(C)N(Cc2ccc(F)cc2)C(=S)NC1c1cccc(Br)c1 (stereo not given)	none (no result: TLR9-MyD88 inh, TLR4-MyD88 BLA, Granule exo inh, NOD2-RIPK2 inh, ABHD5 PLIN5 PPI)
CCNC(=O)c1sc(=S)n(CC)c1N	none
Cc1cc(-c2nnc(SCC(=O)Nc3nc(-c4ccc(Cl)cc4)cs3)o2)no1	PRMT1 inh 42 (no result: TLR4-MyD88 BLA) | PRMT1 confirm inactive
CCN(Cc1ccccc1)C(=O)C1CCCN(c2ncccn2)C1 (stereo not given)	none (no result: TLR9-MyD88 inh, TLR4-MyD88 BLA, Granule exo inh, NOD2-RIPK2 inh, ABHD5 PLIN5 PPI)
COc1ccc(-c2cc(NC(=O)Cc3c(C)[nH]c4ccccc34)ccc2Nc2cccnc2)cc1OC	none (no result: TLR9-MyD88 inh, TLR4-MyD88 BLA, Granule exo inh, NOD2-RIPK2 inh, ABHD5 PLIN5 PPI)
NC(=O)C12NC(Cc3ccccc31)c1ccccc12 (stereo not given)	none (no result: TLR9-MyD88 inh, TLR4-MyD88 BLA, Granule exo inh, NOD2-RIPK2 inh, ABHD5 PLIN5 PPI)
CC(=O)Nc1ccc(SCCN2CC[C@@H](C(C)(C)C)CCC2=O)cc1	PRMT1 inh 41 (no result: TLR4-MyD88 BLA) | PRMT1 confirm 43
COC(=O)c1ccc(-n2c(C)cc(C(=O)CSc3ccc(NC(C)=O)cc3)c2C)cc1	PRMT1 inh 50 | PRMT1 confirm 30
CCCCCCCCN1C(=O)[C@@H](CC(=O)N2CCOCC2)C[C@@]2(C(=O)OC)C1=C[C@H](C(C)(C)C)O[C@@H]2C	none (no result: TLR9-MyD88 inh, TLR4-MyD88 BLA, Granule exo inh, NOD2-RIPK2 inh, ABHD5 PLIN5 PPI)
O=[n+]1c2c(n([O-])c3cc(F)c(N4CCCC4)cc31)CCC2	PRMT1 inh 35 | PRMT1 confirm 47
O=C(CC(=O)c1ccccc1)Nc1cccc([N+](=O)[O-])c1	none (no result: TLR4-MyD88 BLA)
O=C(CCc1c[nH]c2ccccc12)Nc1ccc(Oc2cccnc2)cc1	none (no result: TLR9-MyD88 inh, TLR4-MyD88 BLA, Granule exo inh, NOD2-RIPK2 inh, ABHD5 PLIN5 PPI)
CCOP(=O)(OCC)/C(=N/OC(=O)c1ccccc1C)C(N)=O	none
O=C(CCNc1ccc(Br)cc1)c1cccc([N+](=O)[O-])c1	Granule exo inh 86.5, PRMT1 inh 28.3 | PRMT1 confirm 23.1
C[C@@H](C(=O)Nc1ccc2c(c1)OCCO2)n1nnc2ccccc2c1=O	none (no result: TLR4-MyD88 BLA)
O=C(c1ccccc1Cl)N1CCSCC1	none (no result: TLR4-MyD88 BLA)
CCc1ccc(N2CSC3=C(C#N)C(c4cccs4)CC(=O)N3C2)cc1 (stereo not given)	none (no result: PRMT1 inh)
COc1ccc(S[C@]2(C(=O)N3CCOCC3)CC(=O)N(C(=O)c3ccccc3)[C@@H]2c2ccc(OC)cc2)cc1	PRMT1 inh 80.0 (no result: TLR9-MyD88 inh, TLR4-MyD88 BLA, Granule exo inh, NOD2-RIPK2 inh, ABHD5 PLIN5 PPI) | PRMT1 confirm 77.3
CC(=O)Nc1ccc(SC[C@H](C)CN2CC[C@H](O)CCC2=O)cc1	PRMT1 inh 26 (no result: TLR4-MyD88 BLA) | PRMT1 confirm 38
CCCC1CCC2(CCCN2CCOC(=O)Nc2cccc(Cl)c2)CC1 (stereo not given)	none (no result: TLR9-MyD88 inh, TLR4-MyD88 BLA, Granule exo inh, NOD2-RIPK2 inh, ABHD5 PLIN5 PPI)
CCCOc1ccc(N2C(=O)CC(N3CCN(c4ccccc4F)CC3)C2=O)cc1 (stereo not given)	none
